Compound activity (PubChem)
Hits are enriched below; roughly 2.3% of the tested compounds scored in any of these assays.
CHO-K1 Ca ag – nonselective activator or artifact in parental CHO-K1 cells. Fluo-8 calcium fluorescence; scaled to maximal ATP response, vehicle zero. activation, % at 3 µM. actives 0.48% (n = 360,000). AID 602248; in the data active = activation above about 15%;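 also: untransfected CHO-K1 host cells lacking M1 receptor as counterscreen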
CHRM1 PAM – potentiates human M1 receptor response to acetylcholine; actives 0.088% (n = 360,000); AID 588819; P11229; activation, % at 3 µM; CHO-K1 hM1, Fluo-8 calcium fluorescence, ACh EC20; 0% = ACh EC20, 100% = maximal ACh; in the data active = activation above about 19%, passing the limit was not always enough
Target sequence (P11229 whole entry, looked up): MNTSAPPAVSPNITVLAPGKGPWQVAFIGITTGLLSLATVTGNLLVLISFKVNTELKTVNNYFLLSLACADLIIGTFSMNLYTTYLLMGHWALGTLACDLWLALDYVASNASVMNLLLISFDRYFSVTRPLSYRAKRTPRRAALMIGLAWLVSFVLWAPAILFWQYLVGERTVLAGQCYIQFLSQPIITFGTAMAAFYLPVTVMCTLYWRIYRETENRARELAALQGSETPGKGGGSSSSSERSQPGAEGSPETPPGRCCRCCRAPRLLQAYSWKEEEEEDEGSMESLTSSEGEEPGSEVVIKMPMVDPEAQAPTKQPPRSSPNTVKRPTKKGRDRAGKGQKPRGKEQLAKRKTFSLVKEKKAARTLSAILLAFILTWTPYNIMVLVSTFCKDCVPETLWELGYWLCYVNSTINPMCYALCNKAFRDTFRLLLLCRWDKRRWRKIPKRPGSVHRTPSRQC
M1 antag – blocks human M1 muscarinic receptor; CHO-K1 hM1, Fluo-8 calcium fluorescence, ACh EC80 antagonist; inhibition, % at 3 µM; actives 1.3% (n = 360,000); AID 588852;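 active = percent inhibition above its own plate's cutoff, namely the mean of that plate's compound wells plus 3 SD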;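 also: peak over basal fluorescence ratio during 140 s after agonist addition; 0% = ACh EC80 plus DMSO and 100% = DMSO alone without agonist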
M1 ag – activates human CHRM1 receptor; CHO-K1 hM1, Fluo-8 calcium fluorescence, agonist mode; 0% DMSO, 100% acetylcholine EC100; activation, % at 3 µM; AID 588814; P11229; actives 0.33% (n = 360,000);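 active = activation above the run's mean compound activation plus 3 SD, cut at about 16% in these data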;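 also: peak over basal fluorescence ratio within a 140 s kinetic read after compound addition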
M1 PAM parental – M1 PAM counterscreen hit in parental CHO-K1 cells. ATP EC20, Fluo-8 calcium fluorescence; 0% at ATP EC20, 100% at ATP max. activation, % at 3 µM. actives 0.02% (n = 360,000). AID 602247;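 active = activation above the run cutoff, the mean activation of all test compounds plus 3 SD, cut at about 40% in these data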;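 also: peak over basal fluorescence ratio in a 140 s read after ATP addition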
CHO-K1 Ca antag – M1 antagonist counterscreen hit in parental CHO-K1 cells; actives 0.6% (n = 360,000); inhibition, % at 3 µM; ATP-induced calcium, Fluo-8 fluorescence;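 active = inhibition above a per-plate cutoff, the plate's mean sample inhibition plus 3 SD, cut at about 24% in these data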;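 also: 0% = DMSO plus EC80 ATP and 100% = DMSO alone without ATP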
Active calls of the source: *; . = not tested or not shown.

SMILES	CHO-K1 Ca ag	CHRM1 PAM	M1 antag	M1 ag	M1 PAM parental	CHO-K1 Ca antag
O=c1c(Cl)c(N2CCNCC2)cnn1C12CC3CC(CC(C3)C1)C2	1	-21	35*	-8	-14	-13
CCOCCCN(C(=O)CNC(=O)c1ccco1)C(C(=O)NC1CCCC1)c1ccccc1C (stereo not drawn)	2	0	1	0	5	44*
CC(=O)c1c(N2CCCCC2)nc(=S)n(-c2ccccc2)c1C	0	-17	15	-7	6	-5
CCN1CCN(c2nc(-c3ccc(F)cc3)cc(=O)[nH]2)CC1	0	10	-8	-2	14	-6
O=C(NC1CCCCC1)Sc1ccc(Cl)cc1	0	4	-2	-1	-4	24*
CC1(C)CC(=O)C=C(c2cccc(OC(=O)c3ccc(-c4ccccc4)cc3)c2)C1=O	0	-7	1	1	21	-10
Cc1ccc2c(c1)C1CN(C)CCC1N2C(=O)c1cccc(S(=O)(=O)N2CC(C)CC(C)C2)c1 (stereo not drawn)	1	-24	37*	-8	20	-22
O=C(Nc1ccc(F)cc1)NC1CCCCCCC1	9	-3	1	0	2	-2
COc1ccc(C2c3c(-c4ccccc4O)n[nH]c3C(=O)N2Cc2ccco2)cc1OC (stereo not drawn)	1	1	-9	-4	15	-9
Oc1ccc2ccccc2c1Br	0	-10	1	0	-9	24*
O=C1N/C(=C/c2ccc(N3CCCC3)cc2)C(=O)N1c1ccccc1	2	7	-13	-1	19	-7
Cc1cc2nnc(SC(C)C#N)n2c2ccccc12 (stereo not drawn)	0	5	-3	-4	7	-4
c1ccc(-c2c[n+]3c(n2-c2ccccc2)SCC3)cc1	0	0	-4	-9	17	-6
CCN(CC)CCNC(=O)c1ccc(Cl)c(S(=O)(=O)Nc2ccc(Cl)cc2)c1	1	0	-3	-7	18	-13
N#Cc1ccc(C(=O)Nc2nnc(-c3cccs3)o2)cc1	0	10	-9	-1	9	-5
CN(CC(=O)Nc1ccc(F)cc1)C(=O)COc1ncnc2ccccc12	6	-26	101*	0	18	-5
CC1=C/C(=N\OC(=O)/C=C/c2ccccc2)C(C)=CC1=O	0	11	0	1	-4	28*
Cc1cnc(C(=O)OCc2nc3ccsc3c(=O)[nH]2)cn1	0	12	2	6	-16	5
CC(C)CNC(=O)CSc1nc(-c2cccs2)cc(C(F)(F)F)n1	-1	-4	-15	-3	-6	24*
CC(C)CN(CC(C)C)c1nn[nH]n1	0	1	-4	-2	8	-12
Cc1ccc(CC(CC(=O)O)C(=O)NCC23CC4CC(CC(C4)C2)C3)cc1 (stereo not drawn)	0	-5	3	-2	-6	4
CCCCCC#CCN1CCN(C23CC4CC(CC(C4)C2)C3)CC1	0	-15	32	-8	19	-20
CC(=O)NC(c1ccccc1)c1nc(-c2cccc(C(F)(F)F)c2)cs1 (stereo not drawn)	1	3	-12	-4	-16	29*
O=[N+]([O-])c1cccc(OCCN2CCC(Cc3ccccc3)CC2)c1	3	-26	91*	-7	24	-8
Cc1cc(N2CCN(c3ccccc3)CC2)nc2ccccc12	24*	-8	8	-3	22	-10
SMILES	CHO-K1 Ca ag	CHRM1 PAM	M1 antag	M1 ag	M1 PAM parental	CHO-K1 Ca antag
CCN(Cc1ccccc1)c1ccc(/C=N/N2CCOCC2)cc1	-1	-7	13	-6	-16	27*
COc1ccccc1/C=C/CN1CCC(Oc2ccc(C(=O)N3CCCC3)cc2)CC1	0	-23	73*	-6	-30	26*
CCn1c2ccccc2c2nc3cc(C(=O)O)ccc3nc21	1	4	-1	-6	-15	24*
Cc1ccc(S(=O)(=O)NNc2nc3ccccc3nc2C(F)(F)F)cc1	1	0	-5	50*	18	-9
C=CCNc1nc2c(c(=O)n(C)c(=O)n2C)n1CCCCCC	2	-1	16	-3	2	12
Cn1nc(C(F)(F)F)c(-c2cccc(C(F)(F)F)c2)c1NC(=O)c1ccco1	0	6	-5	-8	8	-14
COc1ccc(C2c3cc(OC)c(OC)cc3CCN2C(=O)c2ccccc2)cc1OC (stereo not drawn)	0	3	-1	0	4	0
Cn1c(=O)n(C)c2cc(S(=O)(=O)Nc3ccccc3O)ccc21	4	-1	5	-4	34	-18
S=C(NCCC(c1ccccc1)c1ccccc1)Nc1cccc(Cl)c1	6	-7	7	0	-4	26*
COc1ccc(NC(=O)c2cccc(N3C(=O)C4C5C=CC(C5)C4C3=O)c2)c(OC)c1 (stereo not drawn)	2	1	-6	-2	4	-12
COc1ccccc1NS(=O)(=O)c1ccc(NC(=O)c2[nH]nc(OC)c2[N+](=O)[O-])cc1	2	4	0	-2	15	-13
CCc1nnc(NC(=O)CSc2ccc(-c3nc4ccccc4[nH]3)cn2)s1	6	-6	-6	-6	-1	-10
COc1ccccc1NC(=O)COC(=O)C1CCCC1	-1	8	1	-1	-2	12
COc1ccc(Nc2ncnc3ccccc23)cc1	1	9	-12	-2	14	-14
C/C(=N\n1c(C)nc2ccccc2c1=O)c1ccc(C)o1	0	28*	-10	-1	-1	-6
COc1cc(NC(=O)c2ccccc2)c(OC)cc1NC(=O)CN1CCCCC1	0	-8	17	-3	-6	26*
CC(C)c1ccccc1OCCCCN1CCCCC1	1	-27	64*	-8	-1	-8
CN1CCCC(CC2c3ccccc3Sc3ccccc32)C1 (stereo not drawn)	2	-25	99*	-3	9	1
Cc1cccc(NC(=O)C2CC(O)CN2C(=O)Oc2ccccc2)c1 (stereo not drawn)	1	3	-6	-3	12	-10
S=C(NCCN(C1CCCCC1)C1CCCC1)Nc1cccc(Cl)c1	3	-12	21	-6	12	6
COc1cnc(-c2ccccn2)nc1Oc1ccc(Cl)cc1	0	9	-5	-2	-6	24*
